In PubChem BioAssay (NCATS):
Inconclusive results are not listed. Active and inactive are the calls of the source. Calls come from the whole dose curve; as a rule, active = well fitted curve in either direction with a large enough effect (not every such curve was filed as active); inconclusive = small, poorly fitted or top-dose-only effect, or another doubt; inactive = flat fitted curve, though single readings scatter.

Assay: AP1 Signaling Pathway (AID 357);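 note: ME-180 reporter cells stimulated with EGF at its EC50 level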
Conditions: ME-180 (cervical carcinoma) AP-1-bla reporter, EGF-induced, beta-lactamase ratio, 5 h; at 17.2 µM (top of the series) unless noted
Summary of the method: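 Modulation of EGF-driven AP-1 transcription was assessed with a beta-lactamase reporter in ME-180 cells. Compound and EC50 EGF were co-incubated 5 hours at 37 °C before 2.5-hour CCF4 loading at room temperature and dual-emission reading.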
% is set by controls: 0 for no effect and ±100 for the full control effect.

Activity change, negative = inhibition, inactive:
CS(=O)(=O)c1ccc2nc(NC(NC(=O)c3ccco3)(C(F)(F)F)C(F)(F)F)sc2c1 -11.7%
N#C/C(C(=O)NCc1ccccc1)=C1\SC(CCO)C(=O)N1c1ccccc1 (configuration not stated) -9.75%
Cn1c[n+](C)cc1/C=N/O 6.85%
CC(C)c1[nH]c(=O)c(C#N)c2c1CSC(C)(C)C2 -3.98%
Cc1cc(C)c(C#N)c(SCC(=O)NC2CC2)n1 5.34%
COC(=O)CC1SC(=O)NC1=O (configuration not stated) 6.96%
Cc1cc(=O)oc(C)c1C(=O)NC1CC(C)(C)NC(C)(C)C1 -2.44%
COC(=O)CSc1nnc(C)c(=O)[nH]1 0.589%
O=c1[nH]cnc2cc(-c3ccccc3)sc12 -9.08%
CCOC(=O)c1c(C)n(C)c2ccc(OC)c(NC(=O)CN3CCCCC3)c12 -11.4%
CCN(CC)CCN1C(=O)C(=O)/C(=C(/O)c2c(C)[nH]c(C(=O)OC)c2C)C1c1ccco1 (configuration not stated) 6.74%
COc1cccc(C2C(C(=O)c3cc4ccccc4o3)=C(O)C(=O)N2CCN(C)C)c1OC (configuration not stated) 8.36%
CCNC(=O)N(C)c1nncnc1C(=O)NC 5.47%
O=C(NCCO)C1(c2ccccc2)CCCC1 15.9%
O=C1C=C(O)CC(c2ccc(Cl)c(Cl)c2)C1 (configuration not stated) 7.55%
CCN(CC)S(=O)(=O)c1cccc2c(N(C)C)cccc12 -13.4%
CCCCc1nc(N2CCOCC2)c(C#N)c2c1CCCC2 -10.8%
